Only some compounds are listed: those with a hit (about 12% of all), similar ones and a draw of the others.
Pf growth 96h = inhibits malaria parasite growth, 96 h. P. falciparum luciferase reporter growth, 96 h. Potency, µM (titrated, usually from 28.7 µM), usual class: inhibitors. 320,000 tested, 6.9% active
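Delayed-death screen, second-generation endpoint: infected erythrocytes, 2% hematocrit, 0.05% parasitemia final; 96 hours at 37 C, 5% CO2; luciferase detection reagent; luminescence decrease equals reduced growth.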
NS1 inh = inhibitors of influenza NS1 protein function | Potency, µM (doses to about 46.1 µM) | 270,000 tested, 0.4% active; calls by dose curve; also: actives are rising curves; nearly all actives have a fitted effect of over 50% in size
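Recovery from NS1-induced slow growth read by OD600 in budding yeast switched to galactose assay medium (pH 6.0, -URA) at 1:100 dilution. Compound 23 nl per well; the matching strain lacking NS1 serves as control.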
AMA1-RON2 inh = inhibitors of Plasmodium falciparum AMA1-RON2 interaction. Potency, µM (highest dose often 58.2 µM), hits mostly inhibitors. AlphaScreen AMA1-biotinylated RON2 peptide binding. AID 720542. 360,000 tested, 0.2% active; also: nearly all actives have a fitted effect of over 45% in size
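AMA1 (3D7) with his tag at 25 nM final met compounds first, then biotinylated RON2 peptide at 25 nM; detection used donor plus acceptor beads, 10 µg/mL apiece, read by AlphaScreen after 30 min at room temperature.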
HCV inh = inhibitors of hepatitis C virus infection; Huh7.5.1 HCVcc-Cre infection, luciferase reporter, 44 h; Potency, µM (series often up to 41.8 µM), most hits filed as inhibitors; AID 651820; 340,000 tested, 3.4% active
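Luciferase read-out (15 sec integration) after a 15 min room-temperature substrate step quantifies HCVcc-Cre infection. Cells, 1,000 per well, had compound added 4 h post-plating, then virus at ~0.5 moi, and were cultured 44 h.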
SARS PLP yeast = SARS-CoV PLP inhibition in yeast; S. cerevisiae expressing SARS-CoV PLpro, growth rescue; Potency, µM (highest dose often 32.9 µM), usual class: activators; 330,000 tested, 0.19% active; calls by dose curve; also: nearly all actives have a fitted effect of over 55% in size
Pf growth 48h = P. falciparum growth inhibition at 48 hours (one generation) | P. falciparum luciferase growth in erythrocytes, 48 h | Potency, µM (highest dose often 28.7 µM), hits mostly inhibitors | 310,000 tested, 5.9% active
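Cell-based growth assay: transgenic P. falciparum expressing firefly luciferase, cultured in red cells within RPMI 1640 containing 0.5% w/v Albumax, 24 mM bicarbonate and gentamycin. A drop in luciferase activity indicates inhibition.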
Each line names hits and unclear results; the compound was inactive in the other large screens. Unless noted, calls follow the shape of the dose curve; as a rule, active = well fitted curve in the direction sought with a large enough effect; inconclusive = small, poorly fitted or top-dose-only effect, or another doubt; inactive = no such curve, though single readings can be large; an effect the other way counts as inactive or inconclusive.

Cc1cc(C(=O)Nc2ccc(Nc3ccccc3)cc2)ccc1[N+](=O)[O-]	Pf growth 96h 12µM, AMA1-RON2 inh inconclusive, HCV inh 11µM
CN(C(=O)CSc1nnc(-c2ccncc2)n1Cc1ccccc1)C1CCS(=O)(=O)C1 (stereo not drawn)	none (no result: NS1 inh, AMA1-RON2 inh, HCV inh)
COC(=O)c1cnn(-c2ccccc2)c1/C=N/NC(=S)Nc1ccc(Cl)cc1	HCV inh inconclusive, Pf growth 48h inconclusive
CC1(C)[C@@H](CC(=O)O)CCC[C@@H]1CC(=O)O	none (no result: Pf growth 96h, AMA1-RON2 inh, HCV inh, SARS PLP yeast, Pf growth 48h)
Cc1csc(NC(=O)c2cn3ccccc3n2)n1	none (no result: NS1 inh)
CSc1ccccc1NC(=O)CN1CCN(c2ccccn2)CC1	Pf growth 96h 8.3µM, Pf growth 48h 7.4µM
CCN(CC)CCN1C(=O)c2oc3ccccc3c(=O)c2C1c1cccc(Br)c1 (stereo not drawn)	Pf growth 96h 0.928µM, Pf growth 48h inconclusive
O=[N+]([O-])c1ccccc1-c1ccc(C(=S)N2CCCC2)o1	HCV inh inconclusive (no result: NS1 inh)
CCOC(=O)c1c(CN2CCN(C)CC2)n(C)c2cc(Br)c(OC)cc12	HCV inh inconclusive, Pf growth 48h 15µM
CCOC(=O)c1ccc(S(=O)(=O)N2CCN(C3CC(=O)N(c4ccccc4C(F)(F)F)C3=O)CC2)cc1 (stereo not drawn)	Pf growth 96h 12µM, Pf growth 48h 13µM (no result: NS1 inh)
O=C(COc1ccc(Br)cc1CO)Nc1ccc(S(=O)(=O)N2CCCCC2)cc1	Pf growth 96h 6.57µM, HCV inh inconclusive, Pf growth 48h 9.28µM (no result: NS1 inh)
CCOC(=O)c1nn(-c2ccc(Cl)cc2)c2nc(-c3ccc(C)cc3)c(C#N)c(=O)n12	Pf growth 48h 9.3µM (no result: Pf growth 96h)
O=C(COC(=O)c1ccc(-n2cnnn2)cc1)c1ccc(Br)cc1	Pf growth 96h inconclusive, HCV inh inconclusive, Pf growth 48h inconclusive (no result: NS1 inh)
Oc1ccccc1CNCC12CC3CC(CC(C3)C1)C2	Pf growth 96h 0.0828µM, Pf growth 48h 0.104µM
N#Cc1ccncc1Sc1ccc(Cl)cc1	Pf growth 48h inconclusive
CCOc1ccc(OCC)c(NC(=O)CN2CCN(c3ccc(C)cc3C)CC2)c1	Pf growth 48h 8.28µM
COc1ccccc1CC(=O)N1CCN(S(=O)(=O)c2cccs2)CC1	Pf growth 96h 14.7µM
O=C(CN1CCN(Cc2ccccc2Cl)CC1)N/N=C/c1cccs1	Pf growth 48h inconclusive
O=C(CCSC1=NCCCN1)c1ccc(F)cc1	none (no result: Pf growth 96h, NS1 inh, SARS PLP yeast, Pf growth 48h)
COc1cccc(Cn2c(C3CC3)nc3ccc(NC(=O)c4ccco4)cc3c2=O)c1	HCV inh inconclusive, Pf growth 48h 3.7µM (no result: Pf growth 96h, AMA1-RON2 inh)
COc1cccc(OCCn2cc(C(=O)c3ccco3)c3ccccc32)c1	HCV inh 20µM, Pf growth 48h 1.9µM
CC(NC(=O)NC(N)=O)(C(F)(F)F)C(F)(F)F	Pf growth 96h 7.38µM
CN(CCc1ccccn1)C(=O)CCC1CCCN(C(=O)c2n[nH]c3c2CCCC3)C1 (stereo not drawn)	Pf growth 96h inconclusive, Pf growth 48h inconclusive
COCCN(C(=O)CSCc1ccccc1)c1c(N)n(Cc2ccccc2)c(=O)[nH]c1=O	none
O=[N+]([O-])c1ccccc1-c1ccc(C(=S)N2CCCCC2)o1	AMA1-RON2 inh 25µM, HCV inh inconclusive
CNCCC(Oc1ccc(C(F)(F)F)cc1)c1ccccc1 (stereo not drawn)	Pf growth 96h inconclusive, HCV inh inconclusive, Pf growth 48h 14.7µM
O=c1oc2cc(O)c(Cl)cc2c2ccccc12	none
COc1ccc(CN(C)C(=O)CCN=C2NS(=O)(=O)c3ccccc32)c(OC)c1	HCV inh inconclusive, Pf growth 48h inconclusive (no result: NS1 inh)
CCc1ccc(OCC(=O)Nc2ccc(S(=O)(=O)N3CCCC3)cc2)c(Br)c1	HCV inh inconclusive, Pf growth 48h 13.1µM (no result: Pf growth 96h)
Cc1cc(C)c(S(=O)(=O)N2CCN(c3ccc([N+](=O)[O-])c(NCc4ccco4)c3)CC2)c(C)c1	Pf growth 96h 3.7µM, NS1 inh inconclusive, HCV inh inconclusive, Pf growth 48h inconclusive
COc1ccc([N+](=O)[O-])cc1NC(=S)NC(NC(C)=O)C(Cl)(Cl)Cl (stereo not drawn)	HCV inh inconclusive
Cc1nc(N2CCN(c3ccccc3)CC2)c2c3c(sc2n1)CCC3	Pf growth 96h inconclusive, Pf growth 48h inconclusive (no result: AMA1-RON2 inh, HCV inh)
CCc1[nH]nc(C(=O)N2CCCC(N3CCN(c4ccccc4C)CC3)C2)c1C (stereo not drawn)	Pf growth 96h inconclusive, Pf growth 48h inconclusive (no result: HCV inh)
COCCn1c(SCC(=O)Nc2ccc(F)cc2F)nc2c([nH]c3ccccc32)c1=O	none
c1cnc(Sc2ccc3nnnn3n2)nc1	none (no result: NS1 inh)
Cc1ccc(-c2cc3nn(-c4ccccc4)c(N)c3c(=O)o2)cc1	HCV inh 10µM
CCOc1ccc2nc(NC(=O)CSc3nc4c(c(=O)n(C)c(=O)n4C)n3C(C)C)sc2c1	Pf growth 96h 12µM, HCV inh inconclusive
CCOC(=O)c1c(NC(=O)COC)sc(C)c1C	Pf growth 96h inconclusive, HCV inh inconclusive
COc1cc(C(=O)OCC(=O)N2CCCCC2C)ccc1OCc1c(C)noc1C (stereo not drawn)	Pf growth 96h inconclusive, Pf growth 48h 9.28µM (no result: NS1 inh)
O=C(Nc1nc(-c2ccccn2)cs1)c1cccc(S(=O)(=O)N2CCOCC2)c1	Pf growth 96h inconclusive, HCV inh 3.5µM, Pf growth 48h 1µM (no result: NS1 inh)
O=C(Nc1ccc(Cl)cc1)N1CCC(c2nc(-c3cccs3)no2)CC1	HCV inh inconclusive
Cc1cccc(CN2CCC(C(=O)Nc3ccc(-n4nc(C)cc4C)cc3)CC2)n1	Pf growth 96h inconclusive
CCn1c(SCc2nc3ccccc3[nH]2)nnc1-c1ccccc1OC	Pf growth 96h 3.7µM, Pf growth 48h inconclusive
CC(CCc1ccccc1)NCC(O)COc1ccccc1 (stereo not drawn)	Pf growth 96h inconclusive, HCV inh inconclusive, Pf growth 48h 5.22µM (no result: NS1 inh)
COC(=O)c1cc2oc(C)cc2n1CC(=O)Nc1ccc(OC)c(OC)c1OC	Pf growth 96h inconclusive, Pf growth 48h 1.65µM (no result: AMA1-RON2 inh, HCV inh)
COc1cccc(CN(C)C(=O)c2ccc(Cl)c(S(=O)(=O)N3CCCCCC3)c2)c1OC	HCV inh inconclusive (no result: Pf growth 96h, NS1 inh, SARS PLP yeast, Pf growth 48h)

Compound activity (PubChem)
